In all, about 33,000 sequences were measured (“E-score (-0.5 to 0.5)”: median about -0.013, highest 2% from about 0.3 on). For the sample, the highest values were picked, then their nearest neighbours and some sequences at random.
What follows are sequences tested against T1, Msn1 (UniProt P22148) (assay: PBM E-score (8-mer binding enrichment) (E-score (-0.5 to 0.5)); higher = stronger / more preferred TF binding). Settings: protein concentration: 200 nM; construct: GST-full length.
T1 sequence: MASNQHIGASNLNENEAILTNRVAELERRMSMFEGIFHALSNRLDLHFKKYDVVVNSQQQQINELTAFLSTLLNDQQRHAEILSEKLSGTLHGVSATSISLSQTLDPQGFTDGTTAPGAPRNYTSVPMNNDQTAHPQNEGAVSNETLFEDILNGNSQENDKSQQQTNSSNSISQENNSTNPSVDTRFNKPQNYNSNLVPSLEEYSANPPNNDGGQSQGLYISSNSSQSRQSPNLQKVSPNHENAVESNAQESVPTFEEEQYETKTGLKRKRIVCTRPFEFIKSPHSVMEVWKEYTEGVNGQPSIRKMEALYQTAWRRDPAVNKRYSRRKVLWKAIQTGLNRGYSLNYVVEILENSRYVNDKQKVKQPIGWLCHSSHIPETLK
Procedure, shortened: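 Each ungapped eight-base word and its reverse complement, pooled, received an E-score from the Universal PBM Analysis Suite. Underlying scans, normalised with masliner, recorded fluorescent anti-GST bound to GST-tagged yeast transcription factors. These were applied at about 100-200 nM to universal all-10-mer Agilent arrays double-stranded by primer extension.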

Sequence | PBM E-score
AAAATCTG | 0.182
CATATGAC | 0.143
ACAAGGAA | 0.178
ATACCTAG | -0.0479
AAACATTG | -0.00791
AGTTGTGA | 0.137
AATAGCTG | -0.128
GTGACAAA | 0.423
TCACTTCA | -0.0878
CGGACACA | 0.371
TACAGAGA | -0.0201
ATAAAGTA | 0.243
ATGTCATG | 0.411
AAATGGAC | 0.338
TGTAGACA | 0.261
CTGGACAG | 0.0403
CTAAGCCC | -0.154
GGACACGA | 0.396
AAGTCTAC | 0.0709
TCTGTCCA | 0.363
AGCTCCTC | -0.315
ATTGTCCC | 0.462
GTTGTCAA | 0.0641
CAGGCCGC | -0.144
AATTGGAC | 0.342

Sequence | PBM E-score
CTCAGTCA | -0.173
CGGACACC | 0.112
GACAAGGA | 0.311
ACTTTGTC | 0.41
ACATTAAC | 0.254
ACGGACAT | 0.473
ATATTTTG | 0.176
GATTGCTA | -0.0824
CCCGAGAA | 0.0155
ATGTCTAC | 0.313
GACATAGA | 0.36
GGTGGAGA | -0.396
ATCGTCCA | -0.0991
CCGAACGC | 0.158
GTCGAGTA | -0.0563
ATGACATC | 0.349
AAGTTGAT | 0.016
CTACCTCC | -0.0369
CCAAGAAG | -0.0807
GCGGATCA | -0.116
AATCTGGT | 0.0578
GGTGAGAC | 0.0221
ACATTCGT | 0.0578
GTTGTCCA | 0.381
GTTTGCCA | -0.0238

Sequence | PBM E-score
GGGGACCA | -0.223
CACGCCAC | -0.127
GTGGACAC | 0.356
GGAAGACA | 0.251
ACGAGGCG | 0.0795
GAACTGAA | -0.00121
CATAGTAG | 0.0607
AATTTGTA | 0.28
CGCAGACA | 0.323
AACCTCGT | -0.0168
ATAGCGGG | -0.192
ACGACACA | 0.172
ATCCCGTC | -0.0856
TGAACTCA | 0.0356
AGTTACAT | -0.0774
TAATGTAA | 0.114
GTCGGATA | 0.0474
CAGAGACA | 0.204
CGCCTCTA | -0.0484
AGGCGGTG | -0.217
ACATGTTC | 0.147
GCTGTCCC | -0.0712
TCAAGACA | 0.247
CCATAGAG | 0.0389
AAGGACAT | 0.49

Sequence | PBM E-score
GTGACAAC | 0.139
AACAAAAA | 0.15
CAGGTTGC | 0.0156
GACATAAA | 0.44
ATCCTAGA | -0.0654
CTTTAATA | 0.193
AAATGGAT | -0.0165
ATCCGAAG | 0.0243
GAGTATGC | -0.0467
CGAAGACA | 0.259
ACAGACAC | 0.288
AGTGGGAC | 0.118
ATTTATAC | 0.176
ATGGGACG | -0.188
CCGTGTCA | 0.121
CAGGACAA | 0.481
CGTGTCTC | 0.26
GTTGTTAA | 0.334
GCCTTCGC | -0.098
TCAGCTCA | -0.149
GAGACAAC | 0.203
AGCTTGTC | 0.168
AAAAATAT | 0.208
ACGTACAA | 0.234
GCATTTCA | 0.0826

Sequence | PBM E-score
CCTGAACG | -0.104
AATCTTCA | 0.211
CTGACAAC | 0.108
GTCGCGAA | 0.141
CAAATTTC | 0.184
CAATAGCA | -0.168
GCCAAGCA | -0.199
AGATGTGA | -0.0694
AACCACAA | 0.042
ATATTCCC | 0.0634
GGATGGAC | 0.178
ACATGACA | 0.297
TCACATAA | -0.0221
TGTACACA | 0.279
CTGGTACC | -0.121
CGTACTAA | 0.093
ACGACAAA | 0.435
CGTTTCAG | 0.176
ATTAGGGA | 0.0137
TCCCCAGA | -0.107
CCGAAAAC | 0.0665
CGGACATA | 0.469
TGACATCA | 0.257
CACAGACA | 0.36
AATATGCC | -0.141

Sequence | PBM E-score
ACTTCCAG | -0.219
CTAAGTCC | -0.0602
AAGGGACC | -0.0619
GCATGACA | 0.199
AATATGTA | 0.335
ACTTATAA | 0.333
ATAGGACG | 0.242
TCGGGACA | 0.456
TATGGGGA | 0.123
GTTGGACA | 0.437
GACGCCAA | -0.157
CGTCCACA | 0.188
GGCGGACA | 0.273
AATGAGAG | -0.161
ACCTCAGG | -0.129
ACCGATGC | -0.136
ATTAGTCA | 0.0896
ATGTCTCC | 0.302
ACGTAGCG | -0.138
AGCGAAAG | 0.00846
GCGACAAC | 0.167
CTCGCGAC | 0.0116
TCCTTGCA | 0.0515
CGACATTC | 0.332
ATGTCACG | 0.31

Sequence | PBM E-score
GAGAGTTA | -0.0018
CCAGGACA | 0.469
CCAAGGAC | 0.16
ATAGGTTG | -0.0907
ACAGGACA | 0.421
ATACATGA | 0.073
ACATATGT | 0.28
AGATCCTC | -0.125
ACATAAAT | 0.307
CGTACCAA | 0.182
CGAAAGCG | 0.0854
CAATTGTC | 0.445
AACACGCC | -0.12
CTAGTACC | -0.0261
ATTTCCCG | 0.188
AACCTACA | 0.0149
ACAAACGT | 0.244
CGCATGTC | 0.426
AGACACAC | 0.133
AACATAAA | 0.0678
AGTACAAG | 0.251
AACCCGTT | -0.0539
AGGACAAC | 0.436

Source: the supplement of paper PMC3334620
